For 40 compounds, growth results are on record in PubChem BioAssay (NCI).

The panel holds about 83,000 compounds, 20% with a hit somewhere; the sample as a whole holds those more often.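 Negative percent growth values reflect cell death: -40 means 40% of the cells present at the start died, and -100 means all died.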 Active and inactive are the calls of the source.

This test relates to M14 melanoma. The test is described as follows: NCI-60 one-dose screen, 48 h (100 = growth as untreated, 0 = no growth, -100 = all killed). The following applies: 10 µM unless noted. The protocol:
Growth inhibition of the M14 human tumor cell line is measured as a screen for anti-cancer activity. Cells are grown in 96 well plates and exposed to the test compound for 48 hours. Compounds are tested at a single concentration, which is 10^-5 M for most compounds. The reported endpoint is percent growth (GI% or GIPRCNT), where numbers from 0 - 100% represent growth inhibition, and numbers from -100% - 0 represent cell death. For example, a value of 40 represents 60% growth inhibition. A value of 0 means no net growth occurred over the course of the experiment. A value of -40 indicates 40% of cells at the beginning of the experiment died by the end of the experiment. A value of -100 means all cells are dead at the end of the experiment.
NCI-60 Human Tumor Cell Lines Screen was performed using the standard one-dose NCI protocol, which is described in more detail at https://dtp.cancer.gov/discovery_development/nci-60/default.htm.
Compounds with GIPRCNT values below 10 were considered active. Activity score was based on GIPRCNT using the following formula: […]
Score is 0 for GIPRCNT values of 100 or above, 50 for GIPRCNT values of 0, and 100 for GIPRCNT values of -100.
In the case of `COc1ccc(C(=O)/C=C/C23c4ccccc4C(c4ccccc42)C2C(=O)NC(=O)C23)cc1` (stereo not given), the growth was 105% (inactive).

Regarding `CN1CCN(c2ccc(Nc3ncc(Cl)c(NC[C@@H]4CCCO4)n3)cc2)CC1`, the growth is 21.7% (inactive).

For `CN(CCC(=O)/C(=C\c1ccccc1)c1ccc(Cl)cc1)Cc1ccccc1`, the growth is 37.9% (inactive).

As for `C=C(C)[C@@H]1CC[C@]2(CNCCO)CC[C@]3(C)[C@H](CC[C@@H]4[C@@]5(C)CCC(N)[C@@](C)(CO)[C@@H]5CC[C@]43C)[C@@H]12` (stereo not given in full), the growth is -77% (active).

As for `Nc1ccn(C2OC(F)(CO)C(O)C2F)c(=O)n1` (stereo not given), the growth is 1.59% (active).

As for `CCN(CC)CCOC(=O)Nc1ccccc1Cl`, the growth was 86.1% (inactive).

Take `CN1C(=O)CCC(N2C(=O)c3cccc(NCCOCCOCCNC(=O)c4cc5c(o4)C(=O)c4ccccc4C5=O)c3C2=O)C1=O` (stereo not given): the growth is -67.2% (active).

For `CCCCN1CCN(c2ccc3nc(-c4ccc5nc(-c6ccc(OCC)c(OCC)c6)[nH]c5c4)[nH]c3c2)CC1`, the growth was -28% (active).

`O=C(Nc1ccccc1Cl)OCCN1CCOCC1`: the growth is 90.7% (inactive).

In the case of `Cl.Fc1c[c-]c(-c2ccccn2)c(F)c1.[Pt].c1ccc([PH+](c2ccccc2)c2ccccc2[PH+](c2ccccc2)c2ccccc2)cc1`, the growth was -72.5% (active).

Turning to `O=C(/C=C/C12c3ccccc3C(c3ccccc31)C1C(=O)NC(=O)C12)c1ccc(Cl)cc1` (stereo not given), the growth was 8.03% (active).

With `CCNCCNc1cc(-c2ccc(C#N)cc2)c(C#N)c2nc3ccccc3n12`, the growth was -6.91% (active).

Turning to `CCOC(=O)c1c(C)nc2c(c1N)/C(=C/c1ccc(OC)cc1)C(=O)N2Cc1ccc(F)cc1`, the growth was -56% (active).

For `CCOC(=O)c1ccc(NC(=O)CCCN(CC)CC)cc1`, the growth was 91.3% (inactive).

Turning to `OC(COc1cccc2ccccc12)CN1CCN(c2ccccc2)CC1` (stereo not given), the growth was 86.8% (inactive).

On to `c1ccc2c(c1)ncn2-c1nc2ccccc2n2c1nc1ccccc12`, for which the growth was 91.1% (inactive).

Consider `CCOc1cccnc1/C=N/NC(N)=S`, for which the growth was 42.4% (inactive).

For `CS(=O)(=O)c1ccc(N/N=C/c2c(-c3ccc(S(C)(=O)=O)cc3)[nH]c3ccc(F)cc23)cc1`, the growth was 32.9% (inactive).

Regarding `CCN(CCO)CC(=O)c1cc(Cl)cc(Cl)c1Cl`, the growth was 99.2% (inactive).

Take `CN=C1C=CC(=C(c2ccc(N(C)C)cc2)c2ccc(N(C)C)cc2)C=C1`: the growth was -65.4% (active).

For `C=C1C(=O)O[C@H]2[C@H]1CC/C(COC(=O)NCc1ccc(Cn3c(=O)sn(CCCCl)c3=O)cc1)=C\CC[C@@]1(C)O[C@@H]21`, the growth is 5.43% (active).

With `O=C1CSC(c2ccccc2Cl)N1c1nnc(Cn2cnnc2)o1` (stereo not given), the growth was 20.4% (inactive).

Consider `CS(=O)(=O)c1ccc(-c2[nH]c3ccc(F)cc3c2/C=N/NC(N)=S)cc1`, for which the growth was 11.6% (inactive).

Regarding `CC(c1ccc(-n2cccn2)cc1)c1cnc(N2CCc3ccc(C(N)=O)cc3C2)s1` (stereo not given), the growth is 45.6% (inactive).

In the case of `CC(C)N(CCOC(=O)Nc1ccccc1Cl)C(C)C`, the growth was 99.5% (inactive).

On to `COc1ccc(/C=C(\C#N)n2nnc3cc(F)c(F)cc32)c(OC)c1OC`, for which the growth was 72.7% (inactive).

On to `CCCNCC(=O)Nc1ccc(C(=O)OC(C)(C)CC)cc1`, for which the growth is 96.8% (inactive).

As for `CCCCCOC(=O)c1ccc(NC(=O)CNCC(C)C)cc1`, the growth is 97.4% (inactive).

As for `CCCc1nc2ccccn2c1Nc1ccc(C(=O)NO)cc1`, the growth was 89.6% (inactive).

Turning to `CN(C)c1ccc2cc(-c3ccccc3F)c(N)nc2c1`, the growth was 10.5% (inactive).

Take `COc1cc(-c2ccc(N=Nc3c(O)c(C(=O)Nc4ccccc4OC)cc4ccccc34)c(OC)c2)ccc1N=Nc1c(O)c(C(=O)Nc2ccccc2OC)cc2ccccc12`: the growth is 90.7% (inactive).

Take `CCCCCOC(=O)c1cccc(NC(=O)CN(CC)CC)c1`: the growth is 86.9% (inactive).

Take `COc1ccc(-c2cc(-c3cc(OC)ccc3O)[nH]c(=O)c2C#N)cc1`: the growth is 27% (inactive).

As to `c1ccc2c(c1)nc(-n1ccnc1)c1nc3ccccc3n12`, the growth was 93.1% (inactive).

Turning to `O=C(NC1CCOCC1)c1ccc2c(c1)CN(c1ncc(Cc3cccc(-n4cccn4)c3)s1)CC2`, the growth is 64% (inactive).

Regarding `CCOc1ccc(S(=O)(=O)c2ccc(C)cc2)c2c1no[n+]2[O-]`, the growth is 93.4% (inactive).

With `CC(=O)OCCc1ccccc1`, the growth was 78.6% (inactive).

As to `C=C1C(=O)O[C@H]2[C@H]1CC/C(Cn1cc(CNCCc3c[nH]c4ccccc34)nn1)=C\CC[C@@]1(C)O[C@@H]21`, the growth is 84.3% (inactive).

On to `NC(=O)c1c(NC(=O)c2ccccn2)sc2c1CCC(=O)C2`, for which the growth is 22.5% (inactive).

With `Clc1ccc2c(NCCCN3CCN(c4nc(N5CCOCC5)nc5ccccc45)CC3)ccnc2c1`, the growth is -80.3% (active).
